# In PubChem BioAssay:
# Calls of active or inactive are those of the source. How the calls were made is not given here.
# Molecular target: Pantothenate synthetase (Mycobacterium tuberculosis (strain ATCC 25618 / H37Rv)) (UniProt P9WIL5)
# Assay: Recombinant Mtb pantothenate synthetase (PanC) inhibitors, coupled enzyme, confirmatory (AID 375);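 further: 0% = full reaction with vehicle and 100% = no enzyme background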
# Details: coupled enzyme assay; at 10 µM, stronger effect = higher value
# Chain of Pantothenate synthetase (Mycobacterium tuberculosis (strain ATCC 25618 / H37Rv)) (P9WIL5 whole entry, looked up): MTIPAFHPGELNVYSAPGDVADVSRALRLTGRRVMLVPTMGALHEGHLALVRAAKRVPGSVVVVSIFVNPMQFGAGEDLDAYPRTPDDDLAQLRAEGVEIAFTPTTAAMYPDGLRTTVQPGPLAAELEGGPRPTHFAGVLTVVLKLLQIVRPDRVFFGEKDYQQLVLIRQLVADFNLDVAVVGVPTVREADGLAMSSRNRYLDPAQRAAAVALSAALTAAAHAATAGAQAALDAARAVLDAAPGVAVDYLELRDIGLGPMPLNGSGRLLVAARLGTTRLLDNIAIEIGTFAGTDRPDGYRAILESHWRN
row,Structure (SMILES),inhibition
1,O=C(Cn1cnc2c(nnn2-c2ccc(F)cc2)c1=O)N1CCCc2ccccc21,0% (inactive)
2,COc1ccccc1-n1c(SCC(=O)Nc2ccc3c(c2)OCO3)nc2c(c1=O)SCC2,0% (inactive)
3,COc1ccccc1C(=O)Nc1c2c(nn1-c1cccc(C)c1C)CS(=O)(=O)C2,7% (inactive)
4,CCc1cc2c(=O)c(-c3nc4ccccc4[nH]3)coc2cc1OC(=O)N1CCOCC1,7% (inactive)
5,Cc1nnc2sc(-c3cccc(NC(=O)c4cccnc4)c3)nn12,0% (inactive)
6,Nc1nc(-c2ccccc2Br)cs1,3% (inactive)
7,O=C(Cn1cccc1)N1CCN(C(c2ccccc2)c2ccccc2)CC1,13% (inactive)
8,CCCCOc1ccc(CC(=O)NO)cc1,9% (inactive)
9,CN1CCN(C2=Nc3cc(Cl)ccc3Nc3ccccc32)CC1,8% (inactive)
10,C=COCCNC(=O)Nc1ccc(Cl)c(Cl)c1,0% (inactive)
11,CCOC(=O)c1[nH]c2ccccc2c1NC(=O)C(C)(C)C,0% (inactive)
12,C[C@]12CC[C@@H]3c4ccc(OS(=O)(=O)O)cc4CC[C@H]3[C@@H]1CCC2=O,0% (inactive)
13,Cc1cccc(CN2CCC(CNC(=O)C3CCCN(S(=O)(=O)c4cnc[nH]4)C3)CC2)c1 (centres undefined),0% (inactive)
14,COc1ccc(C(=O)CN2C(=O)NC3(CCCc4ccccc43)C2=O)cc1OC (centres undefined),0% (inactive)
15,CC(C)c1cc(C(=O)NCc2ccco2)no1,0% (inactive)
16,O=C1C2CCCN2C(c2ccc(Cl)cc2)N1c1nccs1 (centres undefined),0% (inactive)
17,Clc1cccc(Cl)c1COc1ccncc1,0% (inactive)
18,CC(C)C(=O)Nc1nnc(CCc2nnc(NC(=O)C(C)C)s2)s1,2% (inactive)
19,C/C(Cl)=C\Cn1c(NCCc2ccccc2)nc2c1c(=O)n(C)c(=O)n2C,1% (inactive)
20,CN1CCN(C(=O)CN(Cc2ccc(Cl)cc2)S(C)(=O)=O)CC1,4% (inactive)

row,Structure (SMILES),inhibition
1,O=C(Nc1ccc2oc(=O)ccc2c1)c1cccnc1,0% (inactive)
2,Cc1nn(C(=O)c2ccoc2C)c(N)c1-c1ccccc1,2% (inactive)
3,O=C(c1ccc(Cl)c(Cl)c1)N1CCOCC1,5% (inactive)
4,NCCCCCc1nnc(SC/C=C/c2ccccc2)o1,0% (inactive)
5,CC(=O)c1cccc(NS(=O)(=O)c2ccc3c(c2)oc(=O)n3C)c1,0% (inactive)
6,CCc1c(C)nc(N2CCN(Cc3ccccc3)CC2)[nH]c1=O,3% (inactive)
7,Cc1ccc(NC(=O)COc2nc(C)cs2)cc1,1% (inactive)
8,Cc1nc2ccc(S(=O)(=O)NC(C(=O)N3CCCC3)C(C)C)cc2s1 (centres undefined),0% (inactive)
9,O=C(O)c1cc2c(s1)CCCC2,0% (inactive)
10,Cc1ccc(-n2c(=O)c(C#N)cc3c(=O)n4ccccc4nc32)cc1,0% (inactive)
11,CCn1c(Cc2ccccc2)nnc1SCC(=O)Nc1ccc(N2CCOCC2)c(Cl)c1,6% (inactive)
12,O=C1c2ccccc2C(=O)N1Cc1nc2ccccc2c(=O)n1CCN1CCOCC1,1% (inactive)
13,CN1CCN(c2oc(COc3ccc(-c4ccccc4)cc3)nc2C#N)CC1,0% (inactive)
14,COc1ccc(Br)cc1C(=O)Nc1nnn(C)n1,0% (inactive)
15,COc1cccc(NC(=O)c2ccco2)c1,0% (inactive)
16,CCOC(=O)N1CCC(N2C(=O)c3ccc(C(=O)NCc4ccco4)cc3C2=O)CC1,2% (inactive)
17,COC(=O)CSc1nc2ncc(Cl)cc2[nH]1,1% (inactive)
18,COc1ccc(S(=O)(=O)N2CCCC(C(=O)NCc3ccccn3)C2)cc1 (centres undefined),7% (inactive)
19,CCOC(=O)C1CCN(C(=O)Nc2ccc3snnc3c2)CC1,6% (inactive)
